Test results reported in PubChem BioAssay (NCATS).
Where “and” joins values, the source holds several entries; their conditions need not be identical. Identical values can stand only once. Results filed as inconclusive are left out. Entries that show only a call come without a potency. A number with no mark means an inactive call. Calls of active or inactive are those of the source. Calls follow the shape of the dose curve; as a rule, active = well fitted inhibition curve with a large enough effect; inconclusive = small, poorly fitted or top-dose-only effect; inactive = flat fitted curve, though single readings scatter.

Tests used:
CRL-7250 = normal cell line; experiment: Cytotoxic Profiling of Annotated Libraries Using Quantitative High-Throughput Screening (AID 1296008); settings: Five cell lines viability, CellTiter-Glo ATP luminescence, 48-72 h; max response: stronger effect = lower value; also: potency is read from the fitted curve at half-maximal effect
Method in brief: (§1)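 Cells exposed to compounds for 48 or 72 hr at 37 degrees Celsius. Viability read as ATP-coupled luminescence with CellTiter-Glo after 10 min at room temperature.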

HEK293 = experiment: as above; settings: Five cell lines viability, CellTiter-Glo ATP luminescence, 48-72 h; max response: stronger effect = lower value
Method in brief: as §1

HaCat [1] = experiment: as above; settings: Five cell lines viability, CellTiter-Glo ATP luminescence, 48-72 h; max response: stronger effect = lower value
Method in brief: as §1

KB-3-1 = experiment: as above; settings: Five cell lines viability, CellTiter-Glo ATP luminescence, 48-72 h; max response: stronger effect = lower value
Method in brief: as §1

NIH3T3 = experiment: as above; settings: Five cell lines viability, CellTiter-Glo ATP luminescence, 48-72 h; max response: stronger effect = lower value
Method in brief: as §1

HACAT [2] = experiment: qHTS assay to identify novel small-molecules to repurpose for Merkel cell carcinoma treatment (AID 1296009); settings: MCC and control cell lines, CellTiter-Glo viability, 72 h; at 44.8 µM (top of the series) unless noted
Method in brief: (§2)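 Dose-response viability screen; 72 hr exposure at 37 degree celsius; CellTiter-Glo added, 10 min room temperature, luminescence read; RLUs scaled between no-cell and DMSO wells.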

HEK293T = experiment: as above; settings: MCC and control cell lines, CellTiter-Glo viability, 72 h; at 44.8 µM (top of the series)
Method in brief: as §2

MCC-13 = experiment: as above; settings: MCC and control cell lines, CellTiter-Glo viability, 72 h; series mostly up to 46 µM
Method in brief: as §2

MKL-1 = experiment: as above; settings: MCC and control cell lines, CellTiter-Glo viability, 72 h; series mostly up to 46 µM
Method in brief: as §2

MKL-2 = experiment: as above; settings: MCC and control cell lines, CellTiter-Glo viability, 72 h; series mostly up to 46 µM
Method in brief: as §2

MCC-26 = experiment: as above; settings: MCC and control cell lines, CellTiter-Glo viability, 72 h; series mostly up to 46 µM
Method in brief: as §2

PAD = experiment: qHTS profiling for inhibitors of Plasmodium falciparum proliferation (AID 504749); settings: P. falciparum in erythrocytes, SYBR Green DNA, 72 h; series mostly up to 28.7 µM
Method in brief: (§3)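 Each compound contacts P. falciparum-infected red blood cells for 72 h at 37 C; lysis buffer (Tris, EDTA, saponin, Triton X, SYBR Green I) is added and fluorescence measured next morning; values normalized to controls.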

PC15 = experiment: as above; settings: P. falciparum in erythrocytes, SYBR Green DNA, 72 h; series mostly up to 28.7 µM
Method in brief: as §3

PC26 = experiment: as above; settings: P. falciparum in erythrocytes, SYBR Green DNA, 72 h; series mostly up to 28.7 µM
Method in brief: as §3

PC49 = experiment: as above; settings: P. falciparum in erythrocytes, SYBR Green DNA, 72 h; series mostly up to 28.7 µM
Method in brief: as §3

SC27B = experiment: as above; settings: P. falciparum in erythrocytes, SYBR Green DNA, 72 h; series mostly up to 28.7 µM
Method in brief: as §3

TAB109 = experiment: as above; settings: P. falciparum in erythrocytes, SYBR Green DNA, 72 h; series mostly up to 28.7 µM
Method in brief: as §3

TAB113 = experiment: as above; settings: P. falciparum in erythrocytes, SYBR Green DNA, 72 h; series mostly up to 28.7 µM
Method in brief: as §3

TAB165 = experiment: as above; settings: P. falciparum in erythrocytes, SYBR Green DNA, 72 h; series mostly up to 28.7 µM
Method in brief: as §3

W2 = experiment: as above; settings: P. falciparum in erythrocytes, SYBR Green DNA, 72 h; series mostly up to 28.7 µM
Method in brief: as §3
Also: nearly all actives have a fitted effect of over 60% in size.

C[N+]1(C)[C@@H]2CC(OC(=O)[C@H](CO)c3ccccc3)C[C@H]1[C@H]1O[C@@H]12 (stereo partly drawn)
max response (CRL-7250): 4.18%
outcome (HEK293): inactive
outcome (HaCat [1]): inactive
max response (KB-3-1): 2.27%
max response (NIH3T3): -3.27%
outcome (HACAT [2]): inactive
outcome (HEK293T): inactive
Potency (MCC-13): inactive
Potency (MKL-1): inactive
Potency (MKL-2): inactive

NC1CCC(Nc2nc(Nc3ccc(C(=O)N4CCCCC4)cc3)c3ncn(-c4cccc(F)c4)c3n2)CC1 (stereo not drawn)
outcome (CRL-7250): inactive
outcome (HEK293): inactive
outcome (HaCat [1]): inactive
max response (KB-3-1): -2.33%
max response (NIH3T3): 4.66%
outcome (HACAT [2]): inactive
outcome (HEK293T): inactive
Potency (MCC-13): inactive
Potency (MCC-26): inactive
Potency (MKL-1): inactive
Potency (MKL-2): inactive

N#Cc1ccc(NC(=O)Nc2ccccc2Br)c2n[nH]nc12
max response (CRL-7250): -24.9%
max response (HEK293): -11%
outcome (HaCat [1]): inactive
max response (KB-3-1): 1.71%
max response (NIH3T3): 3.86%
outcome (HACAT [2]): inactive
Potency (MCC-13): inactive
Potency (MCC-26): inactive
Potency (MKL-1): inactive
Potency (MKL-2): inactive

c1cc(-c2sc(-c3ccncc3)c(-c3ccncc3)c2-c2ccncc2)ccn1
max response (CRL-7250): -2.98%
max response (HEK293): -5.01%
outcome (HaCat [1]): inactive
max response (KB-3-1): 6.28%
max response (NIH3T3): 4.17%
outcome (HACAT [2]): inactive
Potency (MCC-13): inactive
Potency (MCC-26): inactive
Potency (MKL-1): inactive
Potency (MKL-2): inactive

CC(=O)O[C@]1(C(C)=O)CC[C@@H]2[C@@H]3C[C@H](C)C4=CC(=O)CC[C@]4(C)[C@H]3CC[C@@]21C
max response (CRL-7250): 2.81%
outcome (HEK293): inactive
outcome (HaCat [1]): inactive
outcome (KB-3-1): inactive
max response (NIH3T3): -6.3%
outcome (HACAT [2]): inactive
outcome (HEK293T): inactive
Potency (MCC-13): inactive

NC(N)=Nc1nc(CSCC/C(N)=N/S(N)(=O)=O)cs1
outcome (PAD): inactive
outcome (PC15): inactive
Potency (PC26): inactive
outcome (PC49): inactive
Potency (SC27B): inactive
outcome (TAB109): inactive
Potency (TAB113): inactive
Potency (TAB165): inactive
Potency (W2): inactive
max response (CRL-7250): -7.89%
outcome (HEK293): inactive
outcome (HaCat [1]): inactive
max response (KB-3-1): 30.2%
outcome (NIH3T3): inactive
outcome (HACAT [2]): inactive
outcome (HEK293T): inactive
Potency (MCC-13): inactive
Potency (MCC-26): inactive
Potency (MKL-1): inactive
Potency (MKL-2): inactive

CC(C(=O)O)c1ccc(-c2ccccc2)c(F)c1 (stereo not drawn)
max response (CRL-7250): 2.91%
max response (HEK293): 1.61%
outcome (HaCat [1]): inactive
max response (KB-3-1): -1.08% and -0.207%
max response (NIH3T3): -0.252%
outcome (HACAT [2]): inactive
Potency (MCC-13): inactive
Potency (MCC-26): inactive
Potency (MKL-1): inactive
Potency (MKL-2): inactive

CCOC1OC(=O)C[C@H]1NC(=O)[C@@H]1CCCN1C(=O)[C@@H](NC(=O)c1ccc(N)c(Cl)c1)C(C)(C)C (stereo partly drawn)
outcome (CRL-7250): inactive
max response (HEK293): -6.79%
outcome (HaCat [1]): inactive
outcome (KB-3-1): inactive
outcome (NIH3T3): inactive
outcome (HACAT [2]): inactive
Potency (MCC-13): inactive
Potency (MKL-1): inactive
Potency (MKL-2): inactive

COCCOc1nc(-c2ccc(Cl)c(Cl)c2)n(-c2ccc(NC(=O)CCl)cc2)n1
Potency (CRL-7250): 6.62 µM (active)
Potency (HEK293): 3.72 µM (active) and 4.61 µM (active)
outcome (HaCat [1]): inactive
Potency (KB-3-1): 18.7 µM (active)
Potency (NIH3T3): 4.11 µM (active)
outcome (HACAT [2]): inactive
Potency (MCC-13): inactive
Potency (MCC-26): inactive
Potency (MKL-1): inactive

CO[C@H]1C[C@@H]2CC[C@@H](C)[C@@](O)(O2)C(=O)C(=O)N2CCCC[C@@H]2C(=O)O[C@H]([C@@H](C)C[C@@H]2CC[C@H](O)[C@H](OC)C2)CC(=O)[C@H](C)C=C(C)[C@@H](O)[C@@H](OC)C(=O)[C@H](C)C[C@H](C)C=CC=CC=C1C
max response (CRL-7250): -19.3%
max response (HEK293): -97.2%
outcome (HaCat [1]): inactive
max response (KB-3-1): -8.34%
outcome (NIH3T3): inactive; activator
outcome (HACAT [2]): inactive
Potency (MCC-13): inactive

O=c1ccn([C@@H]2O[C@H](CO)[C@H](O)[C@H]2O)c(=O)[nH]1
max response (CRL-7250): -5.18%
outcome (HEK293): inactive
outcome (HaCat [1]): inactive
outcome (KB-3-1): inactive
max response (NIH3T3): -5.13%
outcome (HACAT [2]): inactive
outcome (HEK293T): inactive
Potency (MCC-13): inactive
Potency (MCC-26): inactive
Potency (MKL-1): inactive
Potency (MKL-2): inactive

CC(=O)c1ccc(S(=O)(=O)NC(=O)NC2CCCCC2)cc1
outcome (PAD): inactive
outcome (PC15): inactive
Potency (PC26): inactive
outcome (PC49): inactive
Potency (SC27B): inactive
Potency (TAB113): inactive
Potency (TAB165): inactive
Potency (W2): inactive
max response (CRL-7250): -4.5%
outcome (HEK293): inactive
outcome (HaCat [1]): inactive
max response (KB-3-1): -6.14%
max response (NIH3T3): -3.55%
outcome (HACAT [2]): inactive
outcome (HEK293T): inactive
Potency (MCC-13): inactive
Potency (MKL-1): inactive
Potency (MKL-2): inactive

O=C1Nc2ccc(Cl)cc2C(C#CC2CC2)(C(F)(F)F)O1 (stereo not drawn)
outcome (PC49): inactive
Potency (SC27B): inactive
outcome (TAB109): inactive
Potency (TAB113): inactive
Potency (W2): inactive
max response (CRL-7250): -18.6%
max response (HEK293): -29.6%
outcome (HaCat [1]): inactive
max response (KB-3-1): -17.5%
max response (NIH3T3): -6.53%
outcome (HACAT [2]): inactive
Potency (MCC-13): inactive
Potency (MCC-26): inactive
Potency (MKL-1): inactive
Potency (MKL-2): inactive
